An excerpt weighted towards active compounds, which were near 19% of everything screened.
Shiga inhibitor = A qHTS for Small Molecule Inhibitors of Shiga Toxin. Vero cells, Shiga toxin protein synthesis inhibition reporter. 9.2% of 290,000 active. inhibition, % at 38.7 µM. AID 2315, 2010; in the data active means inhibition mostly above about 28%, no sharp cut-off; inactive means mostly below about 43%; further: 0% is about no effect
Marburg entry inh = qHTS for inhibitors of binding or entry into cells for Marburg Virus | Marburg virus pseudotyped entry inhibition, cell reporter | Potency, µM (titrated, usually from 37.8 µM), inactives show top-dose activity change, negative = inhibition, usual class: inhibitors | 1.8% of 300,000 active | AID 540276, 2011; calls by dose curve; tested in HEK293 cells; further: potency means the concentration at half of the fitted maximal effect; on the % scale 0 is the no-effect control and ±100 the full control effect
Cycloheximide cs = Cycloheximide Counterscreen for Small Molecule Inhibitors of Shiga Toxin; max response, %; cell reporter, cycloheximide protein synthesis inhibition counterscreen; 12% of 300,000 active; AID 2314, 2010; in the data active means max response mostly above about 13%, no sharp cut-off; inactive means mostly below about 14%; further: read at 38.3 µM for the half of the compounds with a filed dose; 0% is about no effect
Pf growth 96h = Primary qHTS for delayed death inhibitors of the malarial parasite plastid, 96 hour incubation. Potency, µM (titrated, usually from 28.7 µM), for inactives: at the top dose activity change, negative = inhibition, usual class: inhibitors. P. falciparum luciferase reporter growth, 96 h. 6.9% of 320,000 active. AID 504834, 2011; further: potency means the concentration at half of the fitted maximal effect; on the % scale 0 is the no-effect control and ±100 the full control effect
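Parasite growth measured via integrated firefly luciferase reporter in P. falciparum. Infected erythrocytes at 2% hematocrit, 0.05% parasitemia final were treated 96 hours at 37 C under 5% CO2, and luminescence was read.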
Pf growth 48h = Primary qHTS for delayed death inhibitors of the malarial parasite plastid, 48 hour incubation; P. falciparum luciferase growth in erythrocytes, 48 h; Potency, µM (doses to about 28.7 µM), without a hit: at the top dose activity change, negative = inhibition, hits mostly inhibitors; 5.9% of 310,000 active; AID 504832, 2011; further: potency means the concentration at half of the fitted maximal effect; on the % scale 0 is the no-effect control and ±100 the full control effect
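Firefly luciferase activity from engineered P. falciparum reports growth; inhibitors lower the luminescent signal. Cultures contained 2% hematocrit erythrocytes at 0.1% final parasitemia.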
LASV entry inh = qHTS for Inhibitors of binding or entry into cells for Lassa Virus. Lassa virus pseudotype entry inhibition, cell reporter. Potency, µM (doses to about 37.9 µM), inactives show at the highest dose activity change, negative = inhibition, actives largely listed as inhibitors. 1.2% of 300,000 active. AID 540256, 2011; calls by dose curve; tested in HEK293 cells; further: potency means the concentration at half of the fitted maximal effect; on the % scale 0 is the no-effect control and ±100 the full control effect; nearly all actives have a fitted effect of over 50% in size
* = called active by the depositor; i = inactive; ? = inconclusive; nt = no result shown; [ ] = another dose, or the depositor's remark. Unless noted, the call rests on the fitted dose curve; in most records, active means well fitted inhibition curve with a large enough effect; inconclusive means small, poorly fitted or top-dose-only effect, or another doubt; inactive means no such curve, though single readings can be large or run the other way.

SMILES | Shiga inhibitor | Marburg entry inh | Cycloheximide cs | Pf growth 96h | Pf growth 48h | LASV entry inh
COc1cc(NC(=O)CSc2nnc3n2C(C)(C)Cc2ccccc2-3)cc(OC)c1 | -4 | ? | -1 | 4.1µM* | ? | -7%
Clc1cccc(CNCCCSc2ncccn2)c1Cl | -3 | 24%[46.1 µM] | 4 | 12% | 0% | 5%[46.1 µM]
CCC(C)Sc1oc(-c2ccco2)nc1S(=O)(=O)c1ccc(C)cc1 (stereo unspecified) | nt | 10µM* | nt | nt | nt | -10%[46.1 µM]
CC(C)(C)c1ccc(C(=O)NCCC(=O)N2CCN(c3ncccn3)CC2)cc1 | 5 | 2% | -1 | nt | -20% | 6%
CC12CCC3c4ccc(O)cc4CCC3C1CCC2O (stereo unspecified) | 14 | nt | -4 | nt | nt | nt
O=C(NCCNS(=O)(=O)c1ccccc1)c1ccc([N+](=O)[O-])cc1 | nt | nt | 3 | ? | 6% | nt
CCOC(=O)c1c(S(=O)(=O)N2CCN(c3cccc(C(F)(F)F)c3)CC2)c(C)n(C)c1C | nt | nt | nt | nt | nt | 5%[46.1 µM]
COc1ccc(CN2CN(S(=O)(=O)c3ccccc3)c3nc4ccccc4nc32)cc1 | 112* | -4% | 33* | ? | ? | 0%
COc1ccc(-c2cc(C(=O)Nc3c(C)nn(Cc4ccc(Cl)cc4)c3C)no2)cc1 | -7 | 23µM* | 11 | ? | nt | -6%
CC(=O)C[C@@H](O)CC(=O)[C@H]1OC(=O)CC/C=C\Cc2ccccc21 | nt | nt | nt | -1% | -3% | nt
O=C(NCc1ccccn1)c1cc(-c2ccc(Cl)cc2)nc2ccccc12 | 33* | ? | 10 | ? | ? | -5%
O=[N+]([O-])c1cccc2ccc(/C=C/c3cccc(Br)c3)nc12 | 70* | -18% | 42* | 0% | 21% | -20%
CCOC(=O)C1CCN(C(=O)/C=C/c2ccc3c(c2)OCO3)CC1 | 77 | -15% | 29* | -47% | 131% | 3%
Cc1ccc(NC(=O)c2ccc3nc[nH]c3c2)nc1 | -17 | -23%[46.1 µM] | -5 | 5% | 23% | -21%[46.1 µM]
O=C(Oc1ccc(/C=N/n2cnnc2)cc1)c1cccc([N+](=O)[O-])c1 | -11 | 9%[46.1 µM] | -2 | 41% | 14% | 18%
CCOc1ccc(S(=O)(=O)N2CCN(C(=O)c3cc(C4CC4)nn3-c3ccccc3)CC2)cc1 | nt | ? | nt | ? | 4.7µM* | -28%[46.1 µM]
Cc1ccc(OCCC(=O)Nc2ccc(F)c(Cl)c2)cc1 | -4 | 13% | 1 | 15µM* | 7% | 1%
COC(=O)c1cn(NC(=O)c2ccncc2)c(=O)c2ccccc12 | 41 | ? | -3 | 5.9µM* | 11% | 10%
Cc1cc(NC(=O)CSCC(=O)N(C)Cc2ccc(F)cc2)no1 | -8 | -16% | -2 | -5% | 7% | 6%
Clc1ccc(-c2nnc3cccc(Cl)n23)c(Cl)c1 | -13 | 8% | -3 | ? | -17% | 6%
COc1ccc(Nc2nc(C)cc(C)n2)cc1Cl | 76 | ? | 26* | -29% | 75% | 5%[46.1 µM]
CC(C(=O)NC1CCCCCC1)N(c1ccccc1)S(C)(=O)=O (stereo unspecified) | 11 | 8.2µM* | -2 | -20% | -7% | -2%
Cc1ccc(N2CC(O)(c3cccs3)[N+]3=C2CCCC3)cc1 (stereo unspecified) | -9 | ? | -1 | 5.2µM* | ? | 2%
O=C(NCc1ccccc1)C(c1ccc(O)cc1)N(C(=O)c1cnccn1)c1ccccc1 (stereo unspecified) | -7 | -16%[46.1 µM] | -3 | -46% | -4% | ?
CCCCN(CCCC)CCCNC(=O)C12CN(Cc3ccccc3)CC1C(c1cccc([N+](=O)[O-])c1)=NO2 (stereo unspecified) | -9 | -2% | 2 | ? | ? | nt
SMILES | Shiga inhibitor | Marburg entry inh | Cycloheximide cs | Pf growth 96h | Pf growth 48h | LASV entry inh
CCOC(=O)c1ccccc1NC(=O)Nc1cc2c(cc1N1CCCCC1)n(C)c(=O)n2C | nt | -21%[46.1 µM] | nt | nt | nt | 15%[46.1 µM]
N#Cc1ccc(C23CC4(C2)[C@H](CN(Cc2cccnc2)[C@@H]4c2ccccc2)C3c2ccccc2)cc1 (stereo partly specified) | 7 | nt | -3 | 3.7µM* | 4.1µM* | nt
COC(=O)CSc1nc2c(c(-c3ccc(C)o3)c1C#N)CCCC2 | -23 | 6% | 1 | 17% | -8% | 13%
CCOC(=O)c1nnsc1C(OC)Oc1ccccc1 (stereo unspecified) | nt | 8% | nt | nt | nt | 1%
Cn1ccsc1=NC(=O)c1cccc(C#N)c1 | 61 | -10%[46.1 µM] | 15* | 37% | 39% | 6%[46.1 µM]
Cc1ccc(NC2CCCN(C(=O)CCc3ccncc3)C2)cc1C (stereo unspecified) | -4 | -5%[46.1 µM] | 1 | -13% | -7% | -12%[46.1 µM]
Cc1cc(O)c(C(C)C)cc1NC(=O)Nc1cc(Cl)ccc1Cl | nt | ? | nt | nt | nt | -15%[46.1 µM]
CCc1ccc(OC(C)C(=O)N(Cc2ccco2)C2CCS(=O)(=O)C2)cc1 (stereo unspecified) | 24 | nt | -2 | 134% | -9% | nt
COc1ccccc1NC(=O)COc1ccc(C(=O)NC2CCCc3ccccc32)cc1OC (stereo unspecified) | -7 | ? | -3 | ? | ? | -28%
CCOc1ncccc1C(=O)OCC(=O)Nc1ccc(C(C)C)cc1 | 52 | -6%[46.1 µM] | 16 | 28% | -5% | -26%[46.1 µM]
O=C(CCN1CCc2ccccc2C(c2ccccc2)C1)c1ccc2c(c1)OCCO2 (stereo unspecified) | 25 | ? | 19* | -9% | nt | ?
Cc1ccc(-n2nc3ccc(N)cc3n2)cc1Cl | 67* | nt | 32* | 4.1µM* | 89% | nt
O=[N+]([O-])c1cc(S(=O)(=O)N2CCOCC2)ccc1N1CCNCC1 | nt | 28% | nt | 19% | -12% | 16%
CNc1nc(-c2ccc3c(c2)CCN3C(=O)c2ccccc2F)cs1 | 95* | nt | 54* | 43% | ? | nt
Cc1ccc(/C(N)=N/OC(=O)c2ccc3ccccc3c2)cc1 | 10 | ? | 12 | -20% | ? | -11%[46.1 µM]
CCCCSCCCNC(=O)Nc1ccc(CC)cc1 | 6 | -2%[46.1 µM] | 11* | ? | 5% | -4%
O=C(N/N=C/c1cccs1)c1cccc(NC(=O)c2ccccc2Cl)c1 | 28 | 4%[46.1 µM] | 18* | -13% | 5% | 16%
O=C(NCCSCc1ccccc1)c1cc(S(=O)(=O)N2CCOCC2)ccc1F | -17 | 2% | 3 | 0% | -8% | nt
Cc1ccc(Cn2ccc(NC(=O)c3cc(-c4ccccc4)on3)n2)cc1 | 31 | -23% | -2 | i | 9.3µM* | 1%
COc1ccc(NC(=O)/C(C#N)=C\c2ccc(-c3cccc(C(=O)O)c3C)o2)cc1 | 35* | -14%[46.1 µM] | 21* | ? | ? | -11%[46.1 µM]
CCCSc1ccc(C(=O)Nc2ccc(F)cc2F)cn1 | 30 | ? | 30* | 32% | 28% | -5%[46.1 µM]
CCOC(=O)c1c(C)n(-c2ccccc2)c2ccc(OC(=O)c3cccc(OC)c3OC)cc12 | nt | nt | nt | nt | nt | 15%[46.1 µM]
CCN=C1NN=C(c2cc(C)n(Cc3ccco3)c2C)CS1 | 138* | ? | 87* | -27% | -45% | ?

Screening results as filed in PubChem BioAssay.
